Exocytosis inh: LAMP-1 surface exposure blockers, TALL-104 cells – cell-based, flow cytometry, MLPCN library, primary screen. 360,000 compounds, 0.66% hits. inhibition, % at 10 µM. TALL-104 LAMP-1 surface exposure; cells stimulated with thapsigargin and PMA;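 active = inhibition above about 55%, limit read from the data; inconclusive = no clear call, values can overlap the other calls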
ALR H2O2 inh: inhibitors of human ALR sulfhydryl oxidase, primary screen, biochemical, H2O2 detection, HRP-luminol luminescence, single point | purified ALR, DTT oxidation | AID 485317, 2010 | 290,000 compounds, 3.8% hits | FAD-linked sulfhydryl oxidase ALR (Homo sapiens), P55789 | inhibition, % (no concentration beside the values);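 active = mean replicate inhibition above about 79%, with every replicate also reaching it, limit read from the data; inconclusive = only one of the two criteria met; inactive = mean below limit and not every replicate reaching it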
Target sequence (P55789 whole entry, looked up): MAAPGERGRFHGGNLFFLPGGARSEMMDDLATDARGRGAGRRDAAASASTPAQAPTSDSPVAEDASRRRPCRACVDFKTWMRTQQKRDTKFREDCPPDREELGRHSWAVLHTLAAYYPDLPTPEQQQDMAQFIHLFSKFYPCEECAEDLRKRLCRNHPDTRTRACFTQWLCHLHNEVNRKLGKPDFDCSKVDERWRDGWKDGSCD
MIN6 prolif: inducers of MIN6 beta-cell proliferation, primary screen, ATP luminescence, uHTS; 330,000 compounds, 0.29% hits; proliferation, % at 10 µM; AID 2380, 2010; MIN6 cells proliferation, ATPlite luminescence, 48 h; cells starved in 0.2% serum; 100% = growth in 10% serum;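 active = compounds whose signal lies at least 3.5 SD above the mean of all wells on their plate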;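 note: 0% = DMSO-treated cells in low-serum medium and 100% = 10% serum control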
JMJD2C inh: inhibitors of GASC-1 histone demethylase, primary screen, biochemical, fluorescence, DELFIA europium; 330,000 compounds, 0.069% hits; GST-JMJD2C(1-420) H3K9me3 demethylation; Lysine-specific demethylase 4C (Homo sapiens), Q9H3R0; AID 2099, 2009; inhibition, % at 2.35 µM;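 active = more than half of a compound's replicate wells show inhibition beyond 50%, single wells judged on their own value; inconclusive = some, but no more than half, of replicates pass 50% inhibition; inactive = no replicate passes 50% inhibition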;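 note: signal counts dimethyl H3K9 product captured on neutravidin plate; 0% = median of DMSO wells and 100% = 0.3 times that DMSO median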
SMARCA2 act: SMARCA2 (BRM) function activators, primary screen, cell-based, luminescence, high throughput; MG213 cells, MMTV-luciferase reporter, dexamethasone, overnight; activation, % at 9.1 µM; 370,000 compounds, 1% hits; AID 652017, 2013; in the data active = activation above about 7.8%;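 note: 0% = vehicle wells and 100% = reference activator wells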
PfM18AAP inh: PfM18AAP inhibitors, malaria aminopeptidase, primary screen, biochemical, QFRET, recombinant enzyme. AID 1822, 2009. 290,000 compounds, 1.2% hits. inhibition, % at 7.35 µM. M18 aspartyl aminopeptidase (Plasmodium falciparum 3D7). H-Glu-NHMec fluorogenic cleavage;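 active = inhibition above the campaign mean inhibition over all tested compounds plus 3 SD, cut at about 28% in these data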;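 note: 0% = plate median of test compound wells and 100% = 2 mM ZnCl2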
SMARCA2 act conf: SMARCA2 (BRM) function activators, confirmation, cell-based, luminescence, triplicate; activation, % at 9.1 µM; MG213 cells, MMTV-luciferase with dexamethasone, overnight; MG213 cells expressing E1A, Rb sequestered; DMSO wells 0%, reference activator 100%; AID 652260, 2013; 3,500 compounds, 30% hits; shares compounds with SMARCA2 act;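 active = activation above its plate's cutoff, the mean activation of tested wells plus 3 SD, cut at about 7.9% in these data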
GAL4-VP16 Luc: GAL4-VP16 luciferase reporter activation, counter-screen for SMARCA2 (BRM) activator project, cell-based, pG5luc, luminescence, high throughput | shares compounds with SMARCA2 act | HEK293 GAL4-VP16 pG5luc reporter; scaled: DMSO wells 0%, SAHA wells 100% | activation, % at 9.1 µM | 3,500 compounds, 41% hits | AID 686939, 2013;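 active = activation above the solvent-only control well mean plus 3 SD, averaged across control plates, cut at about 5.2% in these data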
Active calls of the source: *; ? = inconclusive; · = not tested or not shown. In the library only some 5.4% were active in any assay of this set; here they are far more common.

SMILES	Exocytosis inh	ALR H2O2 inh	MIN6 prolif	JMJD2C inh	SMARCA2 act	PfM18AAP inh	SMARCA2 act conf	GAL4-VP16 Luc
COC(=O)c1cc(C(=O)OC)cc(-n2c(C)cc(C(=O)COC(=O)CNS(=O)(=O)c3ccc(C)cc3)c2C)c1	-3	-4	0	1	8.0*	7	-1	-1
Nn1c(SCC(=O)Nc2nccs2)nnc1-c1cc(-c2ccccc2)n[nH]1	·	·	·	·	9.6*	·	5	2
Cc1nc2ccc(-c3nc4ccccc4[nH]3)cc2[nH]1	0	-5	-1	0	16*	-7	14*	12*
Cc1ccc(C)c(N2CCN(c3cnn(-c4nc5ccccc5s4)c(=O)c3Cl)CC2)c1	-1	-1	-5	6	9.3*	-4	4	6.5*
CSCC[C@H](NC(=O)N1CCn2c1nc1ccccc12)C(=O)NC1CC1	-3	?	-1	12	4	5	·	·
CN1OC[C@@H]2CN(C(=O)c3ccc(C#N)cc3)[C@H](c3cccc(Br)c3)C[C@@H]21	·	·	·	·	1	·	·	·
CCCN1CCC(N(CCc2ccccc2)Cc2ccccc2)CC1	51	-6	-2	-5	1	-14	·	·
CC1(CCOCc2ccccc2)NC(=O)NC1=O (stereo unspecified)	22	·	·	·	-1	·	·	·
CCOC(=O)c1cc2sccc2n1CC(=O)C(C)(C)C	1	-7	-2	-6	10*	7	-4	1
Cc1scc(C(=O)N/N=C/c2ccsc2)c1C	3	-14	-5	-3	2	-18	·	·
COCCn1c(/C=C/c2ccccc2)nc2ccccc21	-8	2	-4	0	9.2*	2	7	13*
O=C(Nc1ccc(CN2CCOCC2)cc1)c1cccs1	8	-7	-3	-4	8.5*	4	6	5
O=C(Oc1ccccc1C(=O)N1CCOCC1)c1ccccc1	5	3	-2	6	8.0*	-6	0	0
COc1nc(OC)nc(N2CCC(C(=O)NCc3ccccc3OC)CC2)n1	·	·	·	·	-6	·	·	·
C=CCN1C(=O)/C(=C/c2ccc(O)c(OC)c2)S/C1=N/c1nccs1	2	25	-4	-5	11*	2	2	1
CCCc1nc2oc3c(NCCCN(C)C)ncnc3c2c2c1CCCC2	39	1	-4	9	19*	-2	19*	1
C=CCN1[C@H](C)COc2cccc(N3CCSCC3)c2S1(=O)=O	·	·	·	·	-2	·	·	·
O=C(CNC(=O)c1ccc2c(c1)OCCO2)N/N=C/c1ccc(O)cc1O	-5	27	-4	-4	-5	16	·	·
Cc1cc(SCC(=O)c2ccc(Cl)cc2)nc(=O)[nH]1	1	·	-3	6	4	8	·	·
Cn1cccc1/C=N/N1CCN(Cc2ccccc2)CC1	-2	74	4	4	16*	0	1	1
O=C(NC1CCCCN(Cc2cccc(F)c2)C1=O)c1ccc(F)cc1 (stereo unspecified)	·	·	·	·	-1	·	·	·
CCN(CC)c1ccc(Nc2cc3n(c(=O)n2)CCc2cc(OC)c(OC)cc2-3)cc1	-16	100*	-4	32	14*	-20	18*	3

High-throughput results as filed in PubChem BioAssay.
